G9a block: qHTS Assay for Inhibitors of Histone Lysine Methyltransferase G9a; Histone-lysine N-methyltransferase EHMT2 (Homo sapiens), Q96KQ7; 8.8% of 350,000 active; Potency, µM (highest dose often 102 µM), inactives show top-dose activity, negative = inhibition, hits mostly inhibitors; G9a H3K9 monomethylation, AlphaScreen, 2 h; AID 504332, 2011; note: potency is the fitted concentration of half-maximal effect; % is set by controls: 0 for no effect and ±100 for the full control effect; nearly all actives have a fitted effect of over 75% in size
Target sequence (Q96KQ7 913-1193 limits assumed): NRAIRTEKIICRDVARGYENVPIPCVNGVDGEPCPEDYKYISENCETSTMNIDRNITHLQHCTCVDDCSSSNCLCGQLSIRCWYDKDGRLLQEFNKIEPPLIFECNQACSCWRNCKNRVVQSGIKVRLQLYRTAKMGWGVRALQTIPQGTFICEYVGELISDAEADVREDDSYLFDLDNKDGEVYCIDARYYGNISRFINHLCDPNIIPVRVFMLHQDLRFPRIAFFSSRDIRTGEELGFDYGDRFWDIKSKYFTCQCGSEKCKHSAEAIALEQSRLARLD
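G9a (20 nM) was preincubated 15 min with compound, then reacted 2 h at room temperature with 500 nM biotin-H3K9 peptide and 20 µM SAM. Monomethyl-H3K9 detected by AlphaScreen using anti-H3K9me1 antibody.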
HP1b binding inh: HTS for Inhibitors of HP1-beta Chromodomain Interactions with Methylated Histone Tails. Chromobox protein homolog 1 (Homo sapiens), P83916. AlphaScreen HP1-beta / biotin-H3K9me3 peptide binding. Potency, µM (doses to about 114 µM), for inactives: at the top dose activity change, negative = inhibition, hits mostly inhibitors. 0.56% of 390,000 active. AID 540317, 2011; note: potency is the fitted concentration of half-maximal effect; nearly all actives have a fitted effect of over 70% in size
Target sequence (P83916 whole entry, looked up): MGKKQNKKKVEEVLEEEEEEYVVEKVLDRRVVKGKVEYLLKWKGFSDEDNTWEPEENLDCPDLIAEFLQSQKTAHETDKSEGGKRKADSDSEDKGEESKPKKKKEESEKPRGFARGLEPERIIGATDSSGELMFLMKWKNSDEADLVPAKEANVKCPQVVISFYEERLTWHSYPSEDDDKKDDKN
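AlphaScreen: HP1-beta (50 nM) preformed 30 min with biotin-H3(1-18)K9me3 peptide (50 nM) in PBS pH 7.4, 0.01% Tween-20. Compound added for 30 min at RT, then streptavidin donor/nickel chelate acceptor beads (10 ug/mL) for 30 min.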
BAZ2B inh: qHTS Assay for Inhibitors of BAZ2B; Bromodomain adjacent to zinc finger domain protein 2B (Homo sapiens), Q9UIF8; AlphaScreen BAZ2B-H3K14Ac peptide displacement; Potency, µM (doses to about 114 µM), for the others: at the top dose activity change, negative = inhibition, most hits filed as inhibitors; 4.4% of 360,000 active; note: potency is the fitted concentration of half-maximal effect; % is set by controls: 0 for no effect and ±100 for the full control effect; nearly all actives have a fitted effect of over 60% in size
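BAZ2B 50 nM plus b-H3(5-23)K14Ac 50 nM, PBS pH 7.4/0.01% Tween-20, 30 min RT; compound added (max 110 uM), 30 min RT; streptavidin donor/Ni-chelate acceptor beads 10 ug/mL final, 20 min dark; AlphaScreen read.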
Six1-Eya2 blk: qHTS Assay for Inhibitors of the Six1/Eya2 Interaction; Homeobox protein SIX1 (Homo sapiens) + Protein phosphatase EYA2 (Homo sapiens), …; 0.56% of 360,000 active; activity change, % (concentration not given with the values); AlphaScreen GST-Six1/His-Eya2 binding, biochemical; stronger effect = lower value; in the data active = activity change below about -65%; inconclusive = mostly about -30% to -63%; note: % is set by controls: 0 for no effect and ±100 for the full control effect
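GST-Six1 + His-Eya2 (5X stock: 250/500 nM); Tris pH 8.0, 300 mM NaCl, 0.05% BSA, 0.02% Tween 20; GSH donor/Ni acceptor beads; 1 h 37 °C dark; AlphaScreen readout.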
JMJD2A Tudor inh: qHTS Assay for Inhibitors of JMJD2A-Tudor Domain. 4.4% of 390,000 active. Potency, µM (series often up to 114 µM), inactives show at the top dose activity change, negative = inhibition, hits mostly inhibitors. AID 504339, 2011. AlphaScreen JMJD2A-Tudor / H3K4me3 peptide binding. Lysine-specific demethylase 4A (Homo sapiens), O75164; note: potency is the fitted concentration of half-maximal effect; % is set by controls: 0 for no effect and ±100 for the full control effect; nearly all actives have a fitted effect of over 50% in size
CtBP-E1A blk: qHTS Assay for Inhibitors of the CtBP/E1A Interaction. CtBP / adenovirus E1A interaction (AlphaScreen). AID 651724, 2012. AlphaScreen GST-E1A/His-CtBP binding, 1536-well; stronger effect = lower value. 0.49% of 340,000 active. activity change, % (test concentration not listed); in the data active = activity change below about -65%; inconclusive = mostly about -30% to -63%; note: % is set by controls: 0 for no effect and ±100 for the full control effect
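Homogeneous bead-based format: GST-tagged E1A captured on glutathione donor beads, His-tagged CtBP on nickel acceptor beads; compounds precede bead addition by 2 h at 37 °C.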
Starred values were filed as active, the others as inactive; ? = inconclusive; . = no result given; ! = repeats disagree; [ ] = dose if it differs, or a comment. This is a sample that favours compounds with a hit; in the whole collection about 10% have one here. Unless noted, calls come from the whole dose curve; as a rule, active = well fitted inhibition curve with a large enough effect; inconclusive = small, poorly fitted or top-dose-only effect; inactive = no such curve, though single readings can be large or run the other way.

SMILES	G9a block	HP1b binding inh	BAZ2B inh	Six1-Eya2 blk	JMJD2A Tudor inh	CtBP-E1A blk
CCc1nn(CC(=O)N2CCN(c3cccc(C)c3C)CC2)c(=O)c2cc3sccc3n12	-3.1%[59 µM]	38.6%	2.0%	.	6.9%	.
Cc1ccc(C)c(N2CCN(C(=O)CCn3c(=O)c4cccn4c4cccnc43)CC2)c1	-4.1%[59 µM]	-15.0%	-11.6%	.	?	.
COCCSc1ccccc1C(=O)NCc1ccc2c(c1)OCO2	?	31.9%	-0.2%	3.4	-28.7%	6.8
CC(C)N(CC#CCC(O)(c1ccccc1)c1ccccc1)CCO	12.6µM*	20.1%	79.4µM*	11.6	-1.5%[11.4 µM]	.
NC(=O)C[C@H]1NC(=O)[C@H](CCC(=O)O)NC(=O)c2cc([N+](=O)[O-])cc(I)c2NCCC[C@@H](C(N)=O)NC1=O	44.7µM*	40.7%	?	-4.1	-19.3%	0.9
COc1ccc(C(=O)Nc2ccccc2C(=O)Nc2ccncc2)cc1	44.7µM*	23.6%	?	0.9	-14.4%	6.0
CCOC(=O)C1=C(CC)OC(N)=C(C#N)C1c1ccsc1 (centres undefined)	56.2µM*	30.3%	?	-2.0	-1.4%	-2.0
O=c1[nH]c(Cc2ccc(F)cc2)nc2scc(-c3ccc(F)cc3)c12	3.55µM*	?	3.3%	-4.7	?	-5.8
COc1cccc(/C=N/NC(=O)c2cc(-c3ccccn3)nc3ccccc23)c1O	42.7%[12.7 µM]	-6.1%[57 µM]	-29.9%	-74.8*	56.2µM*	-94.6*
CC(NC1CCCC1)C(=O)Nc1ccccc1-c1ccccc1 (centres undefined)	?	?	79.4µM*	2.2	2µM*	-5.1
CCN(c1ccccc1)c1ncnc2c1cnn2-c1ccc(OC)cc1	13.1%[59 µM]	22.7%	26.9%	.	5.0%	.
CCC(=O)Nc1ccccc1Oc1ccccc1	5.3%[59 µM]	?	10.0%	1.4	56.2µM*	3.7
C=CCNc1oc(-c2ccc(OC)cc2)nc1C#N	56.2µM*	2.6%	-4.9%	-2.7	-15.2%	-2.5
O=C(Nc1ccc(Cl)cc1F)c1cc(S(=O)(=O)NC2CCCCCC2)ccc1F	2.0%[59 µM]	40.0%	0.0%	.	-11.3%	.
COc1ccc(S(=O)(=O)NC(C)C(=O)Nc2ccccc2F)cc1 (centres undefined)	39.8µM*	18.6%	-2.4%	0.0	-4.0%	6.4
CN(C(=O)COC(=O)CSc1ccc([N+](=O)[O-])cc1)C1CCS(=O)(=O)C1 (centres undefined)	50.1µM*	3.0%	10.5%	8.1	-16.7%	-5.5
Cc1cccc(NCc2nc3ccccc3n2CCOc2ccccc2C)c1	-21.3%[59 µM]	15.0%	?	.	?	.
CSc1ccc(C=NNc2ccc(S(=O)(=O)Nc3ccccc3C(=O)O)cc2[N+](=O)[O-])cc1	.	20µM*	.	-13.8	20µM*	2.0
CCOC(=O)C1CCN(Cc2nc3ccc(Cl)cc3n2CCO)CC1	?	14.1µM*	44.7µM*	1.0	1.12µM*	-3.1
O=C(Nn1c(-c2ccc(Br)cc2)nc2ccccc2c1=O)c1cccnc1	-43.5%	-11.2%	.	-4.5	35.5µM*	-2.4
Cc1cccc(C(=O)NC2CCN(C#N)CC2)c1	.	.	.	.	-12.3%	.
COc1ccc(CNc2oc(COc3ccccc3Cl)nc2C#N)cc1	-10.2%[12.7 µM]	-22.6%	?	-15.3	-23.0%	-9.0
Cc1ccc(N2C(=O)N(CC(=O)C(C)(C)C)c3ccccc3S2(=O)=O)cc1C	32.0%[59 µM]	26.0%	8.0%	.	-15.0%	.
Cn1cnc2c(=O)oc3ccc(S(=O)(=O)N4CCN(c5ccccc5F)CC4)cc3c21	-15.9%[59 µM]	11.5%	-33.2%	.	-7.6%	.
Cc1ccc(C)c(NC(=O)Cn2c(=O)n(Cc3ccco3)c(=O)c3oc4ccccc4c32)c1	-27.5%[59 µM]	22.1%	-14.5%	.	-12.8%	.
SMILES	G9a block	HP1b binding inh	BAZ2B inh	Six1-Eya2 blk	JMJD2A Tudor inh	CtBP-E1A blk
COC(=O)[C@@]1(Cc2ccc(OC)cc2)[C@H]2c3cc(C(=O)N4CCCC4)n(Cc4ccc(C)o4)c3C[C@H]2CN1C(=O)c1ccccc1	79.4µM*	.	39.8µM*	.	.	.
Cc1cc(C(=O)N/N=C/c2ccc(-c3ccc([N+](=O)[O-])cc3Cl)o2)n[nH]1	50.1µM*	20.4%	79.4µM*	-7.5	?	0.6
CC(C)NCC(O)Cn1c2c(c3ccccc31)CCc1c-2cnn1-c1ccccc1 (centres undefined)	?	?	?	-26.5	50.1µM*	-26.8
CCn1c2ccccc2c2cc(NC(=O)c3ccccc3[N+](=O)[O-])ccc21	7.94µM*	2.9%	-37.6%	-23.0	-34.9%	3.2
N#Cc1nc(-c2ccccc2Cl)oc1N1CCCCC1	35.5µM*	?	22.4µM*	?	?	-24.4
COc1cc2c(C#N)c(N3CCN(c4ccccc4OC)CC3)nc(N)c2c(N)n1	?	-11.2%	?	-1.9	-31.2%	-1.6
CCCOc1cccc(C2/C(=C(/O)c3ccccc3)C(=O)C(=O)N2CCN(C)C)c1 (centres undefined)	-4.5%[12.7 µM]	14.3%	?	-7.2	-13.0%	-0.3
O=c1cc(-c2cccc(F)c2)[nH]c2ccccc12	31.6µM*!	57.2%	1.8%	2.6	-13.6%	-2.0
COc1ccc(OC)c2sc(Cl)nc12	28.2µM*	-3.6%	8.5%	-1.9	3.5%	3.3
CN(C(=O)CSc1nc2cc([N+](=O)[O-])ccc2n1-c1ccc(F)cc1)C1CCS(=O)(=O)C1 (centres undefined)	20µM*	25.4%	-29.5%	-0.1	79.4µM*	-0.1
Cc1cc(/C=C(\C#N)c2nc3ccccc3[nH]2)c(C)n1C	-13.2%	-8.7%	-28.4%	-10.3	-18.4%	-6.5
COc1ccc(-n2c(=S)[nH]c3ccccc32)cc1	3.55µM*	2.6%	?	-0.5	39.8µM*	-3.8
CC(C)(C)NC(=S)NNC(=O)[C@H]1C[C@@H]1c1ccccc1	12.6%[59 µM]	40.4%	-2.0%	-9.7	-12.2%	3.7
COc1ccc(C(=S)N2CCCCC2)cc1Br	-33.3%	-17.1%	-25.2%	-17.4	?	-9.5
CSc1nnc(C)c(/C=C/NOCc2ccc(Cl)cc2)n1	12.6µM*	-17.9%	?	-5.9	?	-2.1
Cc1ccc(C(=O)N2CCCCC2CCN2CCCCC2)cc1 (centres undefined)	-29.2%[59 µM]	5.6%	-1.2%	.	-15.7%	.
CC(=O)c1ccc(Nc2cc(C)nc3nc(Cc4ccc(Cl)cc4)nn23)cc1	?	14.9%	-7.1%	.	-23.3%	.
COc1ccccc1/C=C1\SC(=S)N(CCC(=O)NCCCn2ccnc2)C1=O	?	32.4%	50.1µM*	15.3	-1.0%	.
COc1cc(C(=O)NC2CCCc3ccccc32)cc(OC)c1OC (centres undefined)	17.3%	-2.8%	-0.3%	3.8	-12.7%	2.1
S=c1[nH]c(-c2ccccc2)cs1	1.41µM*	?	39.8µM*	-25.2	22.4µM*	0.8
COc1ccc(S(=O)(=O)N2CCN(Cc3cccc(F)c3)CC2)cc1	.	?	.	30.6	3.16µM*	-3.1

Bioassay records as filed in PubChem BioAssay.
